Source: PubChem (National Center for Advancing Translational Sciences (NCATS))
In the library only some 8% were active in any assay of this set; here they are far more common.
MARV entry inh: Marburg virus entry inhibition | AID 540276 | 300,000 compounds, 1.8% hits | Potency, µM (series often up to 37.8 µM), most hits filed as inhibitors | Marburg virus pseudotyped entry inhibition, cell reporter; calls by dose curve; tested in HEK293 cells
FMDV antiviral: blocks foot and mouth disease virus. FMDV antiviral cell-based qHTS. Potency, µM (highest dose often 57.9 µM), usual class: inhibitors. 410,000 compounds, 1.2% hits; calls by dose curve; tested in HEK293T cells; also: read-out not given here; nearly all actives have a fitted effect of over 45% in size
HCV inh: inhibitors of hepatitis C virus infection | Huh7.5.1 HCVcc-Cre infection, luciferase reporter, 44 h | Potency, µM (titrated, usually from 41.8 µM), usual class: inhibitors | 340,000 compounds, 3.4% hits; active = well fitted inhibition curve with a large enough effect; inconclusive = small, poorly fitted or top-dose-only effect, or another doubt; inactive = no such curve, though single readings can be large or run the other way
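Antiviral activity was scored by luciferase reporter output from cells infected with HCVcc-Cre (~0.5 moi) in presence of compound, 44 h infection period, cells seeded 1,000/well 4 h prior.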
Lassa entry inh: blocks Lassa virus binding to or entry into cells; Potency, µM (series often up to 37.9 µM), usual class: inhibitors; Lassa virus pseudotype entry inhibition, cell reporter; AID 540256; 300,000 compounds, 1.2% hits; calls by dose curve; tested in HEK293 cells; also: nearly all actives have a fitted effect of over 50% in size
SARS PLP yeast: inhibitors of SARS-CoV papain-like protease in yeast; S. cerevisiae expressing SARS-CoV PLpro, growth rescue; Potency, µM (series often up to 32.9 µM), usual class: activators; 330,000 compounds, 0.19% hits; calls by dose curve; also: nearly all actives have a fitted effect of over 55% in size
HCMV antiviral: blocks human cytomegalovirus replication; activity change, negative = inhibition, % at 57.5 µM; AID 1259415; HFF cells, HCMV-luciferase reporter, 72 h; active compounds read low; 410,000 compounds, 4.5% hits; in the data active = activity change below about -60%; inconclusive = no clear call, values can overlap the other calls; inactive = above about -39%
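HFF cells seeded 16 h at 37C, treated with compounds, infected with luciferase-reporter HCMV at MOI 1 PFU/cell; luciferase read at 72 h post infection, normalized to buffer-only and Salinomycin controls.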
A number is an active result; - = inactive; ? = inconclusive; . = no result given.

SMILES | MARV entry inh | FMDV antiviral | HCV inh | Lassa entry inh | SARS PLP yeast | HCMV antiviral
CC1=C(C(=O)N2CCCCC2)C(c2cccc(Cl)c2)n2c(nc3ccccc32)N1 (stereo not drawn) | - | - | . | - | . | -
O=C(OCc1nnc(-c2ccccc2)o1)c1cn(-c2ccccc2)nc1-c1ccccc1 | ? | - | 11µM | - | - | -
Cc1ccc(CN2CCc3nnc(C(NC(=O)c4ccoc4)C(C)C)n3CC2)cc1C (stereo not drawn) | . | - | . | . | . | .
CC(C)[C@H](NC(=O)c1ccc([N+](=O)[O-])cc1Cl)C(=O)N1CCN(C/C=C/c2ccccc2)CC1 | ? | ? | 14.1µM | ? | - | -
CCN1C(=O)[C@H]2[C@H]3[C@H](O)[C@H](O)C/C(=N/OC[C@@H](C)[C@H](OCc4ccccc4)C(C)C)[C@@H]3CC[C@@H]2C1=O | - | . | . | . | . | .
CCOC(=O)c1c(NC(=O)c2nc(S(C)(=O)=O)ncc2Cl)sc(C(C)=O)c1C | - | ? | . | - | . | -
Cc1nn(C)cc1CN(C)C(=O)c1nn2c(c1Cl)NC(c1cccs1)CC2C(F)(F)F (stereo not drawn) | - | . | - | - | - | -78
N#CCCn1c(=O)c(CCc2ccccc2)nc2cnc(Nc3ccccc3)nc21 | . | - | . | . | . | .
O=C(N/N=C/C(Br)=C/c1ccccc1)c1ccncc1 | . | - | ? | . | - | ?
Cc1cccc(CC(=O)NCc2nc3cccnc3n2Cc2ccc(F)cc2)c1 | . | - | . | - | . | -63.3
CCN(CC)c1ccc(C(=O)OCC(=O)NC2CCCCC2C)cc1 (stereo not drawn) | - | - | - | - | - | -
COc1cnc(-c2ccccn2)nc1Sc1ccc(Cl)cc1 | ? | - | ? | ? | ? | -
CCN1CCCC1CNC(=O)c1cnn(-c2nccc(-c3cccs3)n2)c1C1CC1 (stereo not drawn) | . | - | . | . | . | .
Cc1cnccc1CN(C)Cc1nc(Cc2ccccc2Cl)no1 | - | ? | ? | ? | - | -61
CCN1C(=O)c2ccccc2Sc2ccc(NC(=O)Nc3ccc(C(C)=O)cc3)cc21 | - | - | . | - | . | -
COc1ccc(-c2nn3c(-c4ccccc4C)nnc3c3ccccc23)cc1 | - | - | . | ? | . | -
O=C(Nc1ccncc1)c1ccc(-c2ccccc2)cc1 | . | - | 10µM | . | - | -77.2
O=C(Nc1cc(C(F)(F)F)ccc1N1CCCCC1)c1cccc([N+](=O)[O-])c1 | - | - | ? | - | - | -77
CCC(C)NC(=O)c1ccccc1NC(=O)C1COc2ccccc2O1 (stereo not drawn) | . | ? | 22µM | . | - | ?
CCCCCCOc1ccc(CN2CCN(CC)CC2)cc1 | ? | - | ? | ? | - | -75
O=C(NC1CCCC1)c1ccc(CSc2nc3cccnc3n2Cc2ccccc2F)cc1 | . | ? | . | - | . | -
CN(Cc1ccccc1)C(=O)c1cccc(NC(=O)Cc2ccc(NC(=O)C3CCN(C(=O)CCc4ccccc4)CC3)cc2)c1 | . | 18µM | 2.2µM | . | . | -91
COc1ccc(-c2cc(NC=O)c3ncc(-c4ccc(OC)c(OC)c4)n3c2)cn1 | . | . | . | . | . | -
CC(C)C[C@@H](CN1CCCC1CN1C(=S)NC[C@@H]1Cc1ccc(O)cc1)N1C[C@H](Cc2ccc(O)cc2)N(CC2CCCCCC2)C1=S (stereo partly drawn) | . | ? | ? | . | . | -90.5
Cc1ccc(N2CCN(c3ccc(C)cc3)C2c2cccnc2)cc1 | ? | . | ? | ? | - | -
SMILES | MARV entry inh | FMDV antiviral | HCV inh | Lassa entry inh | SARS PLP yeast | HCMV antiviral
O=C(OCC1OC(OC(=O)c2cc(O)c(O)c(OC(=O)c3cc(O)c(O)c(O)c3)c2)[C@@H](OC(=O)c2cc(O)c(O)c(OC(=O)c3cc(O)c(O)c(O)c3)c2)C(OC(=O)c2cc(O)c(O)c(OC(=O)c3cc(O)c(O)c(O)c3)c2)C1OC(=O)c1cc(O)c(O)c(OC(=O)c2cc(O)c(O)c(O)c2)c1)c1cc(O)c(O)c(OC(=O)c2cc(O)c(O)c(O)c2)c1 (stereo partly drawn) | 0.353µM | . | . | 11.2µM | . | .
COc1cccc(C(=O)NC2CCCc3ccccc32)c1 (stereo not drawn) | - | - | - | - | - | -
COc1ccccc1N1CCN(C(=O)c2oc3ccccc3c2N)CC1 | ? | - | . | . | . | -
O=C(Nc1ccc(F)cc1F)C(Cc1ccccc1)N1Cc2ccccc2C1=O (stereo not drawn) | . | - | . | - | . | -
O=S(=O)(c1ccc(F)cc1)c1nc(-c2ccco2)oc1Nc1ccc(F)cc1 | - | - | ? | - | - | -74
CCOc1cc(/C=C/c2nc3cc(C)c(C)cc3s2)ccc1OCC(=O)N1CCOCC1 | - | - | - | - | - | -
